Assay outcomes from PubChem BioAssay.
Only some compounds are listed: those with a hit (about 2.4% of all), similar ones and a draw of the others.
Prostate diff – LNCaP prostate cell differentiation activation | flow cytometry side scatter, 4 d | side scatter shift, % at 10 µM | AID 795 | 0.56% of 24,000 active;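 active means side scatter shift above 30%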;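 further: androgen-responsive LNCaP prostate cancer cells in charcoal-stripped serum medium; higher shift means more granular cells and more differentiation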
Jurkat autofluor – autofluorescence counter-screen for VLA-4 integrin assays; fluorescence ratio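 (tested at 10 µM compound in the well)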; Jurkat cells, compound autofluorescence, flow cytometry; hits give high values; 1 = vehicle-only cell background; 0.61% of 24,000 active;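 active means fluorescence ratio above 2.44, which is 1 plus 3 SD of all ratios; inconclusive means signal too bright to measure linearly, ratio around 10 or more; inactive means fluorescence ratio below 2.44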;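 further: green fluorescence of cells measured with 488 nm excitation and 530 nm emission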
VLA-4 antagonist – inhibitors of LDV-FITC ligand binding to Mn2+-activated human VLA-4 integrin. 0.2% of 24,000 active. inhibition, % at 10 µM (by protocol). Jurkat cells, LDV-FITC binding with Mn2+, flow cytometry; 100% = Mn2+-driven binding gain fully reversed. AID 529;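 active means inhibition above 50%; inconclusive means compound itself fluorescent, judged against control cell fluorescence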
VLA-4 allo ag – allosterically activates the human VLA-4 integrin | AID 528 | activation, % at 10 µM (by protocol) | Jurkat cells, LDV-FITC binding, flow cytometry | 24,000 tested, under 10 active | P13612;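 active means fluorescent ligand binding to cells raised by more than 40% of the manganese-induced maximum; inconclusive means compound's own fluorescence above 85% of the ligand control signal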
FPRL1 ligand – ligands of human FPRL1, also counter-screen for FPR ligands; P25090; inhibition, % (no concentration beside the values); FPRL1-expressing cells, fluorescent ligand binding inhibition, flow cytometry; 0.3% of 24,000 active
Target sequence (P25090 whole entry, looked up): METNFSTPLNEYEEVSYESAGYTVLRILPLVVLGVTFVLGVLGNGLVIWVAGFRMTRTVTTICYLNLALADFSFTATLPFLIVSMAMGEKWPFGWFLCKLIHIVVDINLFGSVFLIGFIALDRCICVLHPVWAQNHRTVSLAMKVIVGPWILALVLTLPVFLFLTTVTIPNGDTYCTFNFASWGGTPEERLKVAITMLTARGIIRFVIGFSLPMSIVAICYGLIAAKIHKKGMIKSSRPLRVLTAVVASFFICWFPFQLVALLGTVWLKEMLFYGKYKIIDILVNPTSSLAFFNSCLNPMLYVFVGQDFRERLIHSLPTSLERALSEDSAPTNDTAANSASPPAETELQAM
FPR ligand – ligands of human FPR, also counter-screen for FPRL1 ligands. AID 440. FPR-expressing cells, fluorescent ligand binding, flow cytometry. inhibition, % (concentration not given with the values). 0.74% of 24,000 active. P21462
Hits are given with their value; . = inactive; ? = inconclusive; / = no result given. Unless noted, no stated cut-off is given here; in the data, active means inhibition above about 30%; inconclusive means no clear call, values can overlap the other calls; inactive means below that.

SMILES	Prostate diff	Jurkat autofluor	VLA-4 antagonist	VLA-4 allo ag	FPRL1 ligand	FPR ligand
O=C(Cc1coc(-c2ccc(F)cc2)n1)N1CCOCC1	30	.	.	.	.	.
COc1ccc(Cl)c(N2CCN(CCCNC(=O)Nc3ccc(C)cc3)CC2)c1	40	.	.	.	.	.
CCOc1ccccc1NC(=O)c1nc[nH]c1C(=O)Nc1ccccc1OCC	64	.	.	.	.	.
CCOc1ccc2nc(N3CCC(C(=O)N4CCN(c5ccccn5)CC4)CC3)sc2c1	.	.	54	.	.	.
COc1ccccc1N1CCN(CCCNC(=O)Nc2ccccc2C)CC1	.	.	.	.	.	.
COc1ccc(OC)c(C2C(C(=O)c3ccco3)=C(O)C(=O)N2CCCN2CCOCC2)c1 (configuration not stated)	/	/	/	/	.	50
COc1ccc(N2CCN(Cc3nc4c(c(=O)n(C)c(=O)n4C)n3Cc3ccccc3C)CC2)cc1	.	.	.	.	.	.
Cn1nc(-c2ccc(Cl)cc2)c2cc(C(=O)NCCCN3CCOCC3)sc21	31	.	.	.	.	.
CN(C)CCCNC(CC(=O)Nc1ccc(Cl)cc1)C(=O)O (configuration not stated)	.	.	.	.	.	.
Cc1sc(NC(=O)C2CCCCC2C(=O)O)c(C(N)=O)c1-c1ccc(C(C)(C)C)cc1 (configuration not stated)	/	/	/	/	.	49
COc1cccc(-n2nnc3c(=O)n(CC(=O)N4CCC(C)CC4)cnc32)c1	.	.	.	.	.	.
CCOC(=O)Cc1c(C)nc2c(-c3cccc(Br)c3)c[nH]n2c1=O	/	/	/	/	.	.
O=C(CSc1nnc2scc(-c3ccccc3)n12)Nc1nsc(-c2ccccc2)n1	.	.	.	.	.	.
Cn1c2ccccc2c2c(C(=O)O)cn(C3CCCC3)c(=O)c21	.	.	51	.	.	.
O=C(C1=C(O)C(=O)N(CCCN2CCOCC2)C1c1ccccn1)c1cccs1 (configuration not stated)	/	/	/	/	.	.
Cn1nc(-c2ccc(Cl)cc2)c2cc(C(=O)NCCN3CCOCC3)sc21	.	.	?	?	.	.
COc1cccc(-n2nnc3c(=O)n(CC(=O)N4CCC(Cc5ccccc5)CC4)cnc32)c1	.	.	74	.	.	.
O=C(C1=C(O)C(=O)N(CCN2CCOCC2)C1c1ccccc1)c1cccs1 (configuration not stated)	/	/	/	/	.	44
CCOc1ccc(NC(=O)C2CSC(c3ccncc3)=N2)cc1 (configuration not stated)	.	.	.	.	.	.
Cc1cc(Cn2ccnc2)c(C)cc1Cn1ccnc1	.	.	.	.	.	.
COc1ccccc1NC(=O)Cn1cnc2c(cnn2-c2ccc(C)c(C)c2)c1=O	.	.	.	.	.	.
O=S(=O)(NCCOCC(F)(F)F)c1ccc2oc3ccccc3c2c1	.	.	.	.	.	.
COc1ccc(-c2cn3cccnc3n2)cc1NC(=O)CC(C)C	.	.	.	.	40	.
O=C(O)CC1Oc2ccc(Cl)cc2NC1=O (configuration not stated)	.	.	.	.	37	.
COc1ccc(-c2cn3cccnc3n2)cc1NC(=O)c1ccc(Br)o1	.	.	.	.	.	.
SMILES	Prostate diff	Jurkat autofluor	VLA-4 antagonist	VLA-4 allo ag	FPRL1 ligand	FPR ligand
Cc1cccc(-n2c(=O)[nH]c3c(C(N)=O)nc(C(C)C)nc32)c1	.	.	?	?	.	.
COc1ccccc1NC(=O)c1nc[nH]c1C(=O)Nc1ccccc1OC	35	.	.	.	.	.
CSCCC1C(C#N)=C(N)Oc2n[nH]c(-c3cccs3)c21 (configuration not stated)	.	.	.	.	.	30
CCOCCCNC(=O)c1cc2c(-c3ccc(Cl)cc3)nn(C)c2s1	.	.	.	.	.	.
COc1cc(C(=O)Nc2cc(Cl)ccc2C)c(-n2cnnn2)cc1OC	.	.	.	.	.	.
CCCN1Cc2cccc(C(=O)Nc3ccc(N4CCN(CC)CC4)cc3)c2C1=O	.	.	.	.	.	.
CCOc1ccc2nc(N3CCC(C(=O)N4CCN(c5ncccn5)CC4)CC3)sc2c1	.	.	.	.	.	.
CCOc1ccc(NC(=O)c2oc3ccccc3c2NC(=O)C2CC2)cc1	.	.	.	.	.	.
CCCOc1ccc(OC(=O)c2ccc(Br)o2)cc1	.	.	.	.	.	.
COCCn1nnnc1C(c1ccccc1OC)N1CCc2ccccc2C1 (configuration not stated)	.	.	.	.	.	.
CC(C)CN(CC(C)C)C(=O)CS(=O)(=O)Cc1ccccc1	.	.	.	.	.	63
COc1cccc(C2/C(=C(/O)c3ccncc3)C(=O)C(=O)N2CCCN2CCOCC2)c1OC (configuration not stated)	/	/	/	/	.	.
C/C(O)=c1/ccc2cccc3nc(C)nc1c23	.	3.5	?	?	.	.
CCOc1ccc(-n2nc(C(=O)N3CCOCC3)c3ccccc3c2=O)cc1	.	.	.	.	.	.
Cc1ccc(C2/C(=C(/O)c3ccccc3)C(=O)C(=O)N2CCN2CCOCC2)o1 (configuration not stated)	/	/	/	/	.	.
CCNc1c2c3c(cccc3n(C)c1=O)C(=O)c1ccccc1-2	.	9.8	?	?	?	?
C=CCOc1cccc(C2C(C(=O)c3ccco3)=C(O)C(=O)N2CCN2CCOCC2)c1 (configuration not stated)	/	/	/	/	.	63
CN(C(=O)c1ccccn1)c1nnc(-c2cccnc2)s1	32	.	.	.	.	.
Cc1n[nH]c(C)c1S(=O)(=O)N1CCCC(C(=O)NC2CCCc3ccccc32)C1 (configuration not stated)	.	2.5	?	?	.	.
CC(C)(C)NC(=O)NC(=O)COc1ccccc1C#N	.	4	?	?	.	.
CCN(CC)c1ccc(-c2nn3c(-c4cccnc4)nnc3s2)cc1	.	.	.	.	.	.
Cc1ccc(S(=O)(=O)NC(C)C(c2cccs2)N2CCN(C)CC2)cc1 (configuration not stated)	.	.	.	.	.	.
CC(C)=CC(=O)OCC(=O)NC(=O)NC(C)(C)C	.	.	.	.	.	.
CC(=O)c1c(C)[nH]c(C(=O)N2CCc3ccccc3C2)c1C	.	.	60	.	.	.
CCC(C)(C(=O)NC1CCCC1)N(CC1CCCO1)C(=O)c1ccc2c(c1)OCO2 (configuration not stated)	.	.	.	.	.	37
CN(C)Cc1cn(CCC(=O)O)c2ccccc12	.	.	?	?	.	.
